PubChem BioAssay AID595 (National Center for Advancing Translational Sciences (NCATS), 2007)
In all, about 71,000 compounds went through this assay and about 310 (0.44%) were called active. About 5% were inconclusive and are not listed. Shown is part of a subset that was picked to be rich in actives. Entries that show only a call come without a potency. Values without a mark were called inactive. The call rests on the fitted dose curve; in most records, active means well fitted curve in either direction with a large enough effect; inconclusive means small, poorly fitted or top-dose-only effect, or another doubt; inactive means flat fitted curve, though single readings scatter.

These compounds were tested on Hsp90 C-terminal peptide / TPR2A (Hop) interaction, human (assay: qHTS Assay for Disrupters of an Hsp90 Co-Chaperone Interaction). Conditions: AlphaScreen TPR2A-His6 binding biotin-Hsp90 C-terminal peptide; series mostly up to 57 µM.
Text: NIH Chemical Genomics Center [NCGC]
NIH Molecular Libraries Screening Centers Network [MLSCN]
Hsp90 (heat shock protein 90) is the essential molecular chaperone and it accounts for 1-2% of all cytosolic proteins and is critical for the activity of diverse cellular proteins that are involved in a variety of cellular processes, including development, cell cycle, and steroid hormone signaling. Its client proteins include signaling kinases such as IGF1R, Akt, v-Src, Raf-1; regulators of cell survival such as Bcr-Abl; and transcription factors such as mutated p53, estrogen and progesterone receptors. Hsp90 has emerged as an important target for cancer treatment due to its essential role in maintaining transformation and regulating the function of oncogenic signaling proteins.
The in vivo function of Hsp90 is regulated by the binding and hydrolysis of ATP at its N-terminal. Geldanamycin binds to ATP site and inhibit Hsp90 function. Geldanamycin and its analogues are under clinical trials in cancer patients.
This domain contains the binding site for tetratricopeptide repeat (TPR) domains on HOP (Hsp Organizing Protein). TPR is a structural motif used by a significant number of cochaperones by which the in vivo function of Hsp90 is regulated. TPR2A on HOP binds specifically to MEEVD motif of the C-terminal of Hsp90.
A homogeneous AlphaScreen is developed to assess the interaction between TPR2A and MEEVD motif of the C-terminal of Hsp90 by using the isolated TPR2A domain and a synthesized 20mer Hsp90 C terminal peptide. AlphaScreen is two bead-based proximity-dependent chemical energy transfer luminescent assay platform. TPR2A-His-6 and biotinylated Hsp90 C terminal peptide will bring streptavidin donor beads and nickel chelate acceptor beads to a proximity range (less than 200 nm), and subsequently lead a chemical luminescent reaction upon exciting donor beads with 680 nm laser. Inhibition of TPR2A and MEEVD motif interaction by small molecules could attenuate or abolish this chemical luminescent reaction.
Counter screening: Biotinylated-His-6 (PerkinElmer) can be utilized as a counter screen, as it serves as a linker to bring streptavidin beads and nickel chelate beads together. The counter screen can exclude alpha screen platform false positives due to small molecules being metal chelators, biotin analogues and imidazole analogues, or due to interfering with oxygen release from donor beads. Such an assay should be utilized to qualify any activity observed in this screen.
NCGC Assay Protocol Summary:
The assay was performed on 1536-well white plate (untreated solid bottom). Liquids were dispensed by 1536-well plate washer (Kalypsys, San Diego, CA). Plates were read on EnVision (PerkinElmer, Boston, MA).TPR2A-His6 was produced using a bacteria expression system and purified using a well developed method (Ghosh et al., 2000). Hsp90 C terminal 20-mer peptide with or without an N-terminal biotin group are synthesized using automated solid phase synthesis by the Yale Keck facility. The composition of assay buffer was (in mM) 25 HEPES, 100 KCl, 2 MgCl2 and 2 DTT; 0.1% BSA and 0.01% Tween-20. TPR2A-His6 binding to biotin-Hsp90 will bring streptavidin donor beads and nickel chelate acceptor beads (PerkinElmer) together and can be measured by Alpha reading by EnVision (PerkinElmer). Free Hsp90 blocks biotin-Hsp90 binding to TPR2 and serves as a positive control in the current asssay.
The assay was performed at room temperature. All compounds were screened as titrations from […] to 46 uM final concentration. The assay was performed in 1536-well format plates (untreated white solid bottom, Corning Inc.) as follows:
Sequence,Parameter,Value,Description
1,Reagent,3 uL TPR2A-His6,Final concentration was 5nM
2,Compound,23 nL,Final titration was from 0.7 nM to 46 uM
3,Time,15 minutes,Room temperature
4,Reagent,1 uL biotin-Hsp90,With and without free Hsp90. Final concentration was 10 nM for biotin-Hsp90 and 10uM for free Hsp90.
5,Time,1 hour,Room temperature
[…]
Potency means the concentration at half of the fitted maximal effect.

| SMILES | activity change, negative = inhibition | Potency |
| --- | --- | --- |
| O=C1CCCc2c1[nH]c1ccc(Br)cc21 | inactive | – |
| S=c1c2[nH]cnc2ncn1CCSc1ncnc2nc[nH]c12 | -3.58% [at 11 µM] | – |
| COCCNc1cc(-c2c(C)noc2C)ncn1 | inactive | – |
| CCCOC(=O)Nc1ccccc1C(N)=O | inactive | – |
| CCn1c(=N)c(C(=O)NCCCOC)cc2c(=O)n3cccc(C)c3nc21 | inactive | – |
| Cc1cc(C)c2nc(N3CCCC3)c(C#N)cc2c1 | inactive | – |
| O=C(O)c1ccc(COCC(F)(F)F)cc1 | inactive | – |
| CC(C)[C@@H](CC(=O)N[C@@H]1CCNC[C@H]1C(=O)N[C@H](CC(=O)N[C@@H](CCC(=O)O)CC(=O)O)Cc1ccccc1)NC(=O)C[C@H](CO)NC(=O)[C@@H]1CNCC[C@H]1N | inactive | – |
| Nc1ccccc1N | inactive | – |
| Nc1ccc2c3c(cccc13)C(=O)NC2=O | inactive | – |
| C=CCNC(=O)CCCOc1cccc(C)c1 | -6.77% [at 11 µM] | – |
| CCOC(=O)CNC(=O)CSc1nnc(-c2cccc(OC)c2)n1CC | inactive | – |
| CN1CCc2[nH]nc(-c3n[nH]c4c3CN(C)CC4)c2C1 | -1.93% [at 11 µM] | – |
| Clc1ccc(Cc2nnc(-c3cccs3)o2)cc1 | inactive | – |
| COc1ccc(C(=O)Nc2c(N)nc(SCC(=O)N3CCC(C)CC3)[nH]c2=O)cc1OC | inactive | – |
| CC[C@]1(C)CC(=O)NC1=O | inactive | – |
| CC[C@@H]1Cc2cc(O)ccc2C2=C1c1ccc(O)cc1C[C@H]2CC | inactive | – |
| O=C1c2ccccc2C(=O)C1c1ccccc1 | inactive | – |
| COC(=O)c1ccccc1NC(=O)c1cncc(Br)c1 | inactive | – |
| N#Cc1ccccc1-c1ccc2ncnc(NCc3cccnc3)c2c1 | inactive | – |
| CCN(Cc1ccncc1)C(=O)[C@@H](CO)c1ccccc1 | inactive | – |

| SMILES | activity change, negative = inhibition | Potency |
| --- | --- | --- |
| O=C(O)[C@@H]1[C@@H](C(=O)O)[C@]23C[C@@]2(C(=O)O)[C@]2(C(=O)O)CCC3=C3CCCC312 | 0.013% [at 11 µM] | – |
| COC(=O)[C@@H](NC(=O)NCc1cccc(OC)c1)C(C)C | inactive | – |
| CC1=C(C(=O)OCc2ccccc2)C(c2ccc(C(F)(F)F)cc2)NC(=O)N1CCCCCC(=O)O (configuration not stated) | inactive | – |
| COc1ncc2nc(-c3ccc(Cl)cc3)c(=O)n(-c3ccccc3)c2n1 | inactive | – |
| Cc1ccc(CNC(=O)C2CC(=O)N(C3CCCCCCC3)C2)cc1 (configuration not stated) | inactive | – |
| N#CCCn1c(=O)c(-c2cc(F)cc(F)c2)nc2cnc(Oc3ccccc3)nc21 | inactive | – |
| Nc1nc2c(ncn2[C@H]2CC[C@@H](CO)O2)c(=O)n1C(=O)c1ccccc1 | -4.52% [at 11 µM] | – |
| C#CCCCCCCCCCCCCCCCC(=O)O | inactive | – |
| COc1ccccc1CNc1ncncc1-c1cccc(NS(C)(=O)=O)c1 | inactive | – |
| Oc1cc2c(cc1O)CN(C(=S)NCCc1ccc(Cl)cc1)CCC2 | inactive | – |
| Oc1ccc(O)c2c(O)cccc12 | inactive | – |
| OC(COc1ccc2ccccc2c1)CN1CCOCC1 (configuration not stated) | inactive | – |
| COCCn1c(=O)c(-c2cccs2)nc2cncnc21 | inactive | – |
| Cc1cccc2cc(C#N)c(N3CCCC3)nc12 | – | 31.6 µM [activator] (active) |
| Cc1c(NC(=O)c2cccnc2)c(=O)n(-c2ccccc2)n1C | inactive | – |
| ON=C1/C(=N\O)CC2(C/C1=N/O)OCCO2 | – | 12.6 µM (active) |
| c1ccc2c(Nc3ccncc3)nc(-c3ccc4c(c3)OCO4)nc2c1 | inactive | – |
| COc1cccc(-n2c(SCC(=O)NC3CCCCC3)nc3n[nH]c(C)c3c2=N)c1 | inactive | – |
| COc1ccc(OC)c([C@H](O)CNC(=O)CN)c1 | inactive | – |
| Cc1ccc(/C(=C/CN2CCCC2)c2ccccn2)cc1 | inactive | – |
| COc1ccc(C(=O)N2CCC[C@@]3(CCN(C(=O)NC(C)C)C3)C2)cc1 | inactive | – |

| SMILES | activity change, negative = inhibition | Potency |
| --- | --- | --- |
| CCCCNc1nc(C)nc2c1nc(-c1ccccc1)n2CCCCN(CC)CC | inactive | – |
| Fc1cccc(/C=N\N=C/c2cccc(F)c2)c1 | inactive | – |
| Cc1ccc(S(=O)(=O)C(C#N)c2nc3ccccc3nc2N2CCCC2)cc1C (configuration not stated) | inactive | – |
| C[C@H](CCC(=O)O)[C@H]1CC[C@@H]2[C@H]3CC[C@H]4C[C@H](O)CC[C@@]4(C)[C@@H]3CC[C@@]21C | -0.844% [at 11 µM] | – |
| N=c1c2c3c(sc2ncn1N)CCCCC3 | inactive | – |
| Cc1cnc(CNc2nc(-c3cccnc3)nc3ccccc23)cn1 | inactive | – |
| COc1ccc2[nH]cc(CCNc3ncnc4ccc(-c5ccccc5CN(C)C)cc34)c2c1 | inactive | – |
| COCCNc1ccnc(-c2cccc(NS(C)(=O)=O)c2)n1 | inactive | – |
| c1ccc2sc(SCCSc3nc4ccccc4s3)nc2c1 | 2.87% [at 11 µM] | – |
| COC(=O)N1CCC[C@@]2(CCN(C(=O)NC(C)C)C2)C1 | inactive | – |
| O=C(Nn1cc(C(=O)N2CCN(c3ccccc3F)CC2)c2ccccc2c1=O)c1cnccn1 | – | 3.98 µM (active) |
| CC[C@H](c1ccccc1)c1cc(C(C)(C)C)cc(C(C)(C)C)c1O | 5.54% [at 11 µM] | – |
| Cc1cc(Cl)ccc1N1C(=O)CC(SCCC(=O)O)C1=O (configuration not stated) | inactive | – |
| CC(=O)Nc1ccc(S(=O)(=O)N2CCC(N(C)CCC(C)C)CC2)cc1 | inactive | – |
| Cc1ccc(S(=O)(=O)Cn2nnnc2CN2CCN(Cc3ccc4c(c3)OCO4)CC2)cc1 | inactive | – |
| Cn1cccc1C(=O)N1CCC[C@@]2(CCN(Cc3nccs3)C2)C1 | inactive | – |
| CC(C)NC(=O)N1CC[C@@]2(CCCN(C(=O)c3ccco3)C2)C1 | inactive | – |
| CC(C)C[C@@H](CC(=O)N[C@@H](CCC(=O)O)CC(=O)O)NC(=O)[C@@H]1CCCC[C@H]1NC(=O)C[C@@H](NC(=O)C[C@H](Cc1c[nH]c2ccccc12)NC(=O)[C@@H]1CCCC[C@H]1N)C(C)C | – | 5.01 µM (active) |
| CCCCN(CCCC)C(=O)CCS(=O)(=O)c1ccc2c(c1)n(C)c(=O)c(=O)n2C | inactive | – |
| COc1ccc(-c2nc3cnc(OC)nc3n(Cc3ccc(F)cc3)c2=O)cc1 | inactive | – |
